Calls of active or inactive are those of the source.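 Rule for the calls, unless noted: active = inhibition at or above 50% at 10 µM; inactive = inhibition below 50%.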
Experiment: inhibitors of Sendai virus-induced IRF3 signaling, primary screen, TLR/RLR signaling modifier project, cell-based, Sendai virus stimulus, luciferase, 10K MLSCN set (AID 602276);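 note: firefly luciferase from ISG56 promoter only with Renilla not read in this screen; 0% = Sendai virus plus DMSO and 100% = medium plus DMSO without virus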
Conditions: HEK293 RL24 IRF3 luciferase reporter, at 10 µM, active compounds read high

inhibition, inactive:
Cc1ccc(-c2nnn(CC(=O)NC3CC4CCC3C4)n2)cc1 (stereo not given) 7.26%
CCOc1cc2[nH]c(=O)n(CCCCC(=O)N3CCCCCC3)c(=O)c2cc1OCC 14.3%
Cc1ccc(C(C)C)c(OCc2nnc(SCC(=O)Nc3ncc(C)s3)n2C)c1 9.43%
COc1cccc(-n2c(SCC(=O)OC(C)C)nnc2-c2cccnc2)c1 9.67%
COCCn1c(SCC(=O)Nc2nnc(C)s2)nnc1-c1c[nH]c2ccccc12 5.93%
CCOC(=O)c1[nH]cc(-c2ccccc2)c1N1CCOCC1 4.95%
CC(C)OP(=O)(c1ccc(N(C)C)cc1)C(O)c1ccccc1F (stereo not given) 11.8%
O=C(CSc1nnc(Cn2cnc3ccccc32)o1)c1ccccc1 7.52%
N#Cc1c(NC(=O)COC(=O)C2CC3C=CC2C3)oc(-c2ccccc2)c1-c1ccccc1 (stereo not given) -1.94%
O=C(NCc1ccccc1)N1CCn2c(nc3ccccc32)C1 -0.797%
CCCCn1c(SCc2cccnc2)nc2c1c(=O)n(C)c(=O)n2C -4.82%
CCOC(=O)c1[nH]c2ccccc2c1NC(=O)c1ccco1 17.1%
CC(C(=O)NCCCN1CCOCC1)n1cccc1C(=O)c1ccccc1 (stereo not given) 17.2%
COc1ccccc1NS(=O)(=O)c1ccc(NC(=O)c2nc3ncccn3n2)cc1 17.6%
CCCCCCC(=O)c1c(C)[nH]c(C(=O)OCC)c1C -13.2%
O=C1CS/C(=N\C(=O)N2c3ccccc3Sc3ccccc32)N1 12%
COc1ccc2c(c1)CCc1c(C(=O)N3CCCc4ccccc43)noc1-2 -24%
O=C(c1ccc(Cl)cc1)N(Cc1cccs1)C1CCS(=O)(=O)C1 (stereo not given) -5.62%
c1nnc(NC2=NCCCCC2)s1 -16.9%
Cc1cncn1CCc1nc2c3ccccc3nc(=S)n2[nH]1 17%
Cc1ccc(S(=O)(=O)Cc2ccc(C(=O)NCc3ccc4c(c3)OCO4)o2)cc1 9.39%
Cn1cnnc1SCC(=O)Nc1sc2c(c1C#N)CCCCC2 -24.5%
O=C(O)c1[nH]nc2c1COc1ccccc1-2 14.5%
CC1(C)CC(=O)c2cc(OCC(=O)NCCCN3CCN(c4ccccc4F)CC3)ccc2O1 9.74%
COCCn1c(=O)[nH]c2cc(C(=O)NCCCN3CCN(c4ccc(F)cc4)CC3)ccc2c1=O 16.2%
O=C(COC(=O)C1(c2ccccc2F)CCCC1)NC1CCS(=O)(=O)C1 (stereo not given) -1.97%
COc1cc(OC)c(C(=O)Nc2ccc(N(C)C)cc2)cc1OC -79.1%
CCOC(=O)Nc1cc(OCC)c(NC(=O)C2CC2)cc1OCC 3.59%
CCOC(=O)c1sc(N2C(=O)C(O)=C(C(=O)c3ccco3)C2c2ccccc2)nc1C (stereo not given) 6.84%
O=c1oc(-c2ccco2)nc2ccccc12 13.9%
COc1cccc(OC)c1C(=O)Nc1ccccc1N1CCCC1 15.4%
Cc1ccccc1Cn1nc(C)c(NC(=O)c2noc3c2CCCC3)c1C -24.6%
Cc1ccc(C(=O)C2COC(=O)C2)cc1 (stereo not given) 18.7%
COc1ccc(S(=O)(=O)n2ccnc2)c2cccnc12 0.31%
CCOC(=O)c1ccc(-c2c(C(=O)OCC)oc3cc(O)c(CC)cc3c2=O)o1 15.3%
COc1cc(NC(=O)c2cc(OC)c(OC)c(OC)c2)c(OC)cc1NC(=O)CN1CCCCC1 3.03%
CCCCC(CC)C(=O)Nc1ccc(Cl)cn1 (stereo not given) 13.3%
O=C(/C=N/O)Nc1cccnc1 21.9%
c1ccc2c(c1)Cn1c-2nc2ccccc21 -36.1%
O=c1cc(COn2nnc3ccc(C(F)(F)F)cc32)nc2sccn12 -2.54%

Experiment: inhibitors of poly I:C-induced TLR3 signaling, primary screen, cell-based, poly I:C stimulus, luciferase, 10K MLSCN set (AID 602277;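 active = inhibition of the reporter signal at or above 50%; inactive = inhibition below 50%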)
Conditions: HEK293-TLR3 RL24 IRF3 luciferase reporter, at 10 µM, active compounds read high

inhibition, active:
N#Cc1c(NC(=O)COC(=O)C2CC3C=CC2C3)oc(-c2ccccc2)c1-c1ccccc1 (stereo not given) 99%
COc1cc(OC)c(C(=O)Nc2ccc(N(C)C)cc2)cc1OC 99.1%

inhibition, inactive:
Cc1ccc(-c2nnn(CC(=O)NC3CC4CCC3C4)n2)cc1 (stereo not given) -0.548%
CCOc1cc2[nH]c(=O)n(CCCCC(=O)N3CCCCCC3)c(=O)c2cc1OCC 18.4%
Cc1ccc(C(C)C)c(OCc2nnc(SCC(=O)Nc3ncc(C)s3)n2C)c1 12.4%
COc1cccc(-n2c(SCC(=O)OC(C)C)nnc2-c2cccnc2)c1 13.7%
COCCn1c(SCC(=O)Nc2nnc(C)s2)nnc1-c1c[nH]c2ccccc12 14.2%
CCOC(=O)c1[nH]cc(-c2ccccc2)c1N1CCOCC1 15.7%
CC(C)OP(=O)(c1ccc(N(C)C)cc1)C(O)c1ccccc1F (stereo not given) 22.5%
O=C(CSc1nnc(Cn2cnc3ccccc32)o1)c1ccccc1 -3.02%
O=C(NCc1ccccc1)N1CCn2c(nc3ccccc32)C1 -7.43%
CCCCn1c(SCc2cccnc2)nc2c1c(=O)n(C)c(=O)n2C 0.323%
CCOC(=O)c1[nH]c2ccccc2c1NC(=O)c1ccco1 21.7%
CC(C(=O)NCCCN1CCOCC1)n1cccc1C(=O)c1ccccc1 (stereo not given) 17%
COc1ccccc1NS(=O)(=O)c1ccc(NC(=O)c2nc3ncccn3n2)cc1 13.9%
CCCCCCC(=O)c1c(C)[nH]c(C(=O)OCC)c1C -55.3%
O=C1CS/C(=N\C(=O)N2c3ccccc3Sc3ccccc32)N1 27.5%
COc1ccc2c(c1)CCc1c(C(=O)N3CCCc4ccccc43)noc1-2 -75%
O=C(c1ccc(Cl)cc1)N(Cc1cccs1)C1CCS(=O)(=O)C1 (stereo not given) -0.322%
c1nnc(NC2=NCCCCC2)s1 -29.4%
Cc1cncn1CCc1nc2c3ccccc3nc(=S)n2[nH]1 28.8%
Cc1ccc(S(=O)(=O)Cc2ccc(C(=O)NCc3ccc4c(c3)OCO4)o2)cc1 14.2%
Cn1cnnc1SCC(=O)Nc1sc2c(c1C#N)CCCCC2 -31.5%
O=C(O)c1[nH]nc2c1COc1ccccc1-2 22.3%
CC1(C)CC(=O)c2cc(OCC(=O)NCCCN3CCN(c4ccccc4F)CC3)ccc2O1 2.15%
COCCn1c(=O)[nH]c2cc(C(=O)NCCCN3CCN(c4ccc(F)cc4)CC3)ccc2c1=O 9.46%
O=C(COC(=O)C1(c2ccccc2F)CCCC1)NC1CCS(=O)(=O)C1 (stereo not given) 9.43%
CCOC(=O)Nc1cc(OCC)c(NC(=O)C2CC2)cc1OCC 11.8%
CCOC(=O)c1sc(N2C(=O)C(O)=C(C(=O)c3ccco3)C2c2ccccc2)nc1C (stereo not given) -6.96%
O=c1oc(-c2ccco2)nc2ccccc12 15.3%
COc1cccc(OC)c1C(=O)Nc1ccccc1N1CCCC1 8.75%
Cc1ccccc1Cn1nc(C)c(NC(=O)c2noc3c2CCCC3)c1C -32%
Cc1ccc(C(=O)C2COC(=O)C2)cc1 (stereo not given) 0.799%
COc1ccc(S(=O)(=O)n2ccnc2)c2cccnc12 8.74%
CCOC(=O)c1ccc(-c2c(C(=O)OCC)oc3cc(O)c(CC)cc3c2=O)o1 7.61%
COc1cc(NC(=O)c2cc(OC)c(OC)c(OC)c2)c(OC)cc1NC(=O)CN1CCCCC1 -8.31%
CCCCC(CC)C(=O)Nc1ccc(Cl)cn1 (stereo not given) 17.2%
O=C(/C=N/O)Nc1cccnc1 26.5%
c1ccc2c(c1)Cn1c-2nc2ccccc21 -131%
O=c1cc(COn2nnc3ccc(C(F)(F)F)cc32)nc2sccn12 14.9%
